The source of these data is PubChem BioAssay.

A short description of experiment [1]: binders of probe aFSTL3 on microarray, primary screen, stem cell growth factor project, biochemical, small-molecule microarray, fluorescence 635/667 (AID 1064).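 Note: measures binding of the biotinylated anti-FSTL3 antibody to printed compounds.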 The conditions noted are these: higher = more signal.
Experiment [2] is described as follows: binders from COS7 lysate, DM2A8 probe, primary screen, torsin A project, cell lysate, small-molecule microarray, fluorescence 635/667 (AID 1065). The conditions noted are these: higher = more signal, COS7 lysate expressing mutant human TOR1A.
Experiment [3] in a line: binders of probe aFGF2 on microarray, primary screen, stem cell growth factor project, biochemical, small-molecule microarray, fluorescence 635/667 (AID 1067).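 Note: measures binding of biotinylated aFGF2 protein to printed compounds on slides; z-score merges feature fluorescence and signal-to-noise across triplicate slides.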 The conditions noted are these: higher = more signal.
A short description of experiment [4]: binders of probe aFGF10 on microarray, primary screen, stem cell growth factor project, biochemical, small-molecule microarray, fluorescence 635/667 (AID 1071).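 Note: score merges 667 nm spot intensity and signal to noise from triplicate slides.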 The conditions noted are these: higher = more signal.
For experiment [5], the target named is Neurogenic locus notch homolog protein 2 (Homo sapiens) (UniProt Q04721). The experiment in a line: Notch2 binders on small-molecule microarrays, primary screen, biochemical, small-molecule microarray, 635 nm fluorescence, stem cell growth factors (AID 1073). The conditions noted are these: Notch2 binding, higher = more signal.
Sequence of Neurogenic locus notch homolog protein 2 (Homo sapiens) (Q04721 whole entry, looked up, canonical isoform): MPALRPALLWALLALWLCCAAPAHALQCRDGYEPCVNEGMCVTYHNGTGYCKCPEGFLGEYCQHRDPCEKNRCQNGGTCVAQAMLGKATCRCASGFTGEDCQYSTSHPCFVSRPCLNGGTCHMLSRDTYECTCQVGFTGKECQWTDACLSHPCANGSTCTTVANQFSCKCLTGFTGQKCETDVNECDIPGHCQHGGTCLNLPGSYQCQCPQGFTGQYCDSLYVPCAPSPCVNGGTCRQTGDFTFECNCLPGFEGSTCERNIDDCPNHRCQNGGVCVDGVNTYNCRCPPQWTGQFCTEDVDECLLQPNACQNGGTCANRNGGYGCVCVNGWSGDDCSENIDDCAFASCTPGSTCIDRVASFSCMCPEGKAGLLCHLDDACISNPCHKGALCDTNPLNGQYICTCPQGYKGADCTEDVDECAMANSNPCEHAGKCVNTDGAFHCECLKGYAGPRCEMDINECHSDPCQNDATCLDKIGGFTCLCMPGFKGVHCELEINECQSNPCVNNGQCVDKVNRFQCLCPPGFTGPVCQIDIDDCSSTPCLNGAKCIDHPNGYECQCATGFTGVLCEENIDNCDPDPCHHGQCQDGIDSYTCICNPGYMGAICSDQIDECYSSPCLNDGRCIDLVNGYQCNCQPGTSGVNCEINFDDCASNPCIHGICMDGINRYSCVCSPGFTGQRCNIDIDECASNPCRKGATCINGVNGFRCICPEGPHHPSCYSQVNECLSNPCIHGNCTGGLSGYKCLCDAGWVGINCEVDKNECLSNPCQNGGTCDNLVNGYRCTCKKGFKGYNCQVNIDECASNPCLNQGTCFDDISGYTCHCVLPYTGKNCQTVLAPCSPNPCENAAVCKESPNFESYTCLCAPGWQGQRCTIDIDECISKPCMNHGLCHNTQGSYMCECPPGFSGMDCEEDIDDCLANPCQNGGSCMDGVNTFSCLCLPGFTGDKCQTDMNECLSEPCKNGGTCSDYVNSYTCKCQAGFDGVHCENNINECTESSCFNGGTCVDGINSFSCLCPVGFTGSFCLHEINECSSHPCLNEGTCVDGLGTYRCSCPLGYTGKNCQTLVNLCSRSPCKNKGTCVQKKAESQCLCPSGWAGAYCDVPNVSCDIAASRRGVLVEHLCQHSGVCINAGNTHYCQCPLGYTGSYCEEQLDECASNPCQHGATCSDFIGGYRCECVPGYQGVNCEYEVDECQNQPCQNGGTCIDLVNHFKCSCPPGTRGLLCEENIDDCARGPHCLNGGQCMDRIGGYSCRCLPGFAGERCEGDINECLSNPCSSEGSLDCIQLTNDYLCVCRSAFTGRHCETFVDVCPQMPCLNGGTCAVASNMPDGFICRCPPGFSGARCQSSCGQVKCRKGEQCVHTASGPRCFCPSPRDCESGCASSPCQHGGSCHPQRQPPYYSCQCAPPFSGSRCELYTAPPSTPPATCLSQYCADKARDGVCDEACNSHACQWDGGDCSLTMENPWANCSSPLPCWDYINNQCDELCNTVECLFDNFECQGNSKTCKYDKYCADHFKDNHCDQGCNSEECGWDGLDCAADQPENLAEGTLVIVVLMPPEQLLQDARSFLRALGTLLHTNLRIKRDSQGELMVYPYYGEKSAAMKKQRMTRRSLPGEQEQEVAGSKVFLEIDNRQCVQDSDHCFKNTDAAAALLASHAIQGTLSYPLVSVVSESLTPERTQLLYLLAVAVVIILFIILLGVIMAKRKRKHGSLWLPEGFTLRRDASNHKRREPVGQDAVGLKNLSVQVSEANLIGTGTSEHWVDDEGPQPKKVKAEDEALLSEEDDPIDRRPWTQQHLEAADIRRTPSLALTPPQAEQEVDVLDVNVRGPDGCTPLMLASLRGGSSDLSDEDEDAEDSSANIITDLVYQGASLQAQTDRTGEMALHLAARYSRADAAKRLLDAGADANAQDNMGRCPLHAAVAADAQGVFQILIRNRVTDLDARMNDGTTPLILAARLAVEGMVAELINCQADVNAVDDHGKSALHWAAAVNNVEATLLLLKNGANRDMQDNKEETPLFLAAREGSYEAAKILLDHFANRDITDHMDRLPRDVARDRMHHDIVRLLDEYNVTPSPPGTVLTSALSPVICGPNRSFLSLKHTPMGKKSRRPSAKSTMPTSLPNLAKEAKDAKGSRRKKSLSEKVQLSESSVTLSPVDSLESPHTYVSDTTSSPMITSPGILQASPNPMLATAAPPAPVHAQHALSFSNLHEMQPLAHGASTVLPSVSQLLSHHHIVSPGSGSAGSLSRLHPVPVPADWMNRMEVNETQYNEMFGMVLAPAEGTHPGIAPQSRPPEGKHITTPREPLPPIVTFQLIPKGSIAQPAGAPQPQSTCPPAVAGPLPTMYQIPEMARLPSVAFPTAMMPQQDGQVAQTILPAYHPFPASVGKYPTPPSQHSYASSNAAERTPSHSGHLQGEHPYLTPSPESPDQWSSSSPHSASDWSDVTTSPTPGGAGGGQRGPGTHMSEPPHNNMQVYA
Experiment [6] concerns the target Pro-neuregulin-1, membrane-bound isoform (Homo sapiens) (UniProt Q02297). The experiment is described as follows: NRG1 binders on small-molecule microarrays, primary screen, psychiatric disease protein project, biochemical, small-molecule microarray, fluorescence 635/667 (AID 1075).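 Note: score combines 667 nm spot fluorescence with signal to noise.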 The conditions noted are these: NRG1 binding, 635 nm fluorescence, higher = more signal.

Experiment [7] concerns Neuregulin-1 EGF-like domain. The experiment is described as follows: binders of neuregulin-1 EGF-like domain, primary screen, biochemical, small-molecule microarray, 635 nm fluorescence (AID 1081).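 Note: binding of the protein to compounds printed on small-molecule microarray slides.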 The conditions noted are these: small-molecule microarray binding, higher = more signal.
A short description of experiment [8]: FRG1 promoter luciferase signal modulators, primary screen, FRG1 inhibition for FSHD, cell-based, C2C12 myotubes, firefly/Renilla luciferase, luminescence (AID 1084). The conditions noted are these: higher = more signal, called active from +8 up or from −8 down.
Experiment [9] can be described thus: binders of probe aFST on microarray, primary screen, stem cell growth factor project, biochemical, small-molecule microarray, fluorescence 635/667 (AID 1086).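 Note: score merges 667 nm fluorescence with signal-to-noise of each printed compound spot.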 The conditions noted are these: higher = more signal.
The nature of experiment [10]: binders of probe aHhip on microarray, primary screen, stem cell growth factor project, biochemical, small-molecule microarray, fluorescence 635/667 (AID 1087).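 Note: score merges spot fluorescence at 667nm with spot signal to noise ratio.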 The conditions noted are these: higher = more signal.

Calls of active or inactive are those of the source.

Sequence of Pro-neuregulin-1, membrane-bound isoform (Homo sapiens) (Q02297 whole entry, looked up, canonical isoform): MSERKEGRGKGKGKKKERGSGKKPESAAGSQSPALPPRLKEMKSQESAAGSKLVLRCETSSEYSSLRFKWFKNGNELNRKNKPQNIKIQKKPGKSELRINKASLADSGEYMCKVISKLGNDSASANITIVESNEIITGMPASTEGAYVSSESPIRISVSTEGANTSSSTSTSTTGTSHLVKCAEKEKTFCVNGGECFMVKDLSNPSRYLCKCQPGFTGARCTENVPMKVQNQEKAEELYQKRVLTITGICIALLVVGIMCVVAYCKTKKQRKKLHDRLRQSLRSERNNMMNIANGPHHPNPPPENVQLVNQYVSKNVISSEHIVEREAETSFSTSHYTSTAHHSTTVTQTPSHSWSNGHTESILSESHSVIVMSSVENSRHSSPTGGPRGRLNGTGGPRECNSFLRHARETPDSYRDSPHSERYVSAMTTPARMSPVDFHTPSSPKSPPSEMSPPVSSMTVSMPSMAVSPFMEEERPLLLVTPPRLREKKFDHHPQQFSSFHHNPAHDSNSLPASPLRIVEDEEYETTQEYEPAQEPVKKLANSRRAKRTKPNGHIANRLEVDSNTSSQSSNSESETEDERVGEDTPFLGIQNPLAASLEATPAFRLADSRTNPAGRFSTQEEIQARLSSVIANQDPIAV

Turning to `COC(=O)C[C@H]1O[C@]2(C(=O)N(C)c3ccccc32)[C@@H](C)[C@@H]1[Si](C)(C)c1ccccc1`, the composite z-score in [1] was -0.486; in experiment [2], 0.0686; in experiment [3], -0.0767; in experiment [4], 0.351; in experiment [5], 0.731; in [6], 0.033. The composite z-score in [7] was determined as 0.854; in experiment [9], 0.333; in experiment [10] it was 0.357. Moreover, the z-score in [8] is -2.11 (inactive).
Turning to `CCCC1(C(=O)OC)C=C2C(=C(C(C)C)C(=O)C2C)CN1` (stereo not given), the composite z-score in experiment [1] was 0.578; in experiment [2], -0.241; in experiment [3], -0.133; in experiment [4], -0.397; in experiment [5], -0.052; in [6], 0.688. The composite z-score was -0.15 in experiment [7], -0.0967 in experiment [9] and -0.0645 in [10]. The z-score in [8] is 1.89 (inactive).
With `CN1C2C=C(c3ccc(CO)cc3)C(C3C(=O)N(C(N)=O)C(=O)C32)C1C1CC1` (stereo not given), the composite z-score in experiment [1] is -0.153; in experiment [2] it was 0.103; in experiment [3] it was -0.146; in experiment [4], -0.0401; in experiment [5], -0.161; in [6], 0.0413. Also, the composite z-score was 0.663 in [7], -0.0595 in [9] and -0.201 in experiment [10]. The z-score in [8] is 0.567 (inactive).
Turning to `C=CCNC(=O)[C@H]1[C@@H]2C(=O)O[C@@H](c3ccccc3)[C@@H](c3ccccc3)N2[C@@H](c2ccc(O)cc2)[C@]12C(=O)Nc1ccccc12`, the composite z-score is 0.318 in experiment [1]; 0.111 in experiment [2]; -0.0628 in experiment [3]; -0.519 in [4]; -1.15 in [5]; 0.992 in experiment [6]. The composite z-score in experiment [7] was 1.09; in [9], -0.228; in [10] it was 0.0749. For the same compound, the z-score in experiment [8] was -2.15 (inactive).
Consider `COc1ccc([Si](C)(C)[C@@H]2[C@@H](CC(=O)N3CCC[C@H]3CO)O[C@]3(C(=O)N(Cc4cccc(N5C(=O)c6cccc7cccc5c67)c4)c4ccccc43)[C@H]2C)cc1`, for which the composite z-score is -0.401 in experiment [1]; 0.342 in experiment [2]; -0.0666 in experiment [3]; 0.219 in experiment [4]; -0.321 in [5]; 1.22 in [6]. In addition, the composite z-score in experiment [7] is 1.06; in experiment [9], 0.019; in experiment [10] it was -0.0618. Besides, the z-score in [8] is -1.01 (inactive).
On to `O=C1O[C@H](c2ccccc2)[C@H](c2ccccc2)N2[C@H]1[C@@H](C(=O)N1CCN(c3ncccn3)CC1)[C@]1(C(=O)Nc3ccc(C#CC4(O)CCCCCC4)cc31)[C@H]2c1ccc(O)cc1`, for which the composite z-score in experiment [1] was 0.406; in [2] it was 2.01; in experiment [3], -0.0125; in experiment [4], 1.04; in experiment [5] it was 0.607; in experiment [6] it was 1.54. For the same compound, the composite z-score in experiment [7] was 1.28; in experiment [9], 0.0718; in experiment [10], -0.0645. Also, the z-score in [8] is 0.0132 (inactive).
In the case of `COC(=O)[C@@]1(Cc2ccc(F)cc2)[C@H]2c3cc(C(=O)N(C)C)n(CCF)c3C[C@H]2CN1C(=O)c1ccccc1`, the composite z-score in experiment [1] is 0.267; in experiment [2] it was 0.0612; in [3], 0.131; in experiment [4], 0.623; in experiment [5], 1.22; in experiment [6], 1.83. Also, the figures for the composite z-score in experiment [7], in experiment [9] and in experiment [10] were 1.06, 0.329 and 0.0274, respectively. In addition, in [8], the z-score is -1.3 (inactive).
For `O=C1N(Cc2ccccc2)Cc2ccccc2C[C@@]12COC(c1ccc(OCCCO)cc1)=N2`, the composite z-score is 1.18 in experiment [1]; 0.455 in experiment [2]; -0.0428 in experiment [3]; -0.0784 in experiment [4]; -0.0568 in experiment [5]; 0.605 in experiment [6]. The composite z-score stood at 1.21 in experiment [7], 0.419 in experiment [9] and 0.369 in experiment [10]. Also, in experiment [8], the z-score is -1.58 (inactive).
As to `CCOC(=O)C[C@H]1[C@H](OC(=O)c2cc3ccccc3oc2=O)[C@@H](NC(=O)c2ccc(-c3ccccc3)cc2)c2cc(OCCCO)ccc2N1C(=O)Cc1ccc(OC)cc1`, the composite z-score in [1] is -0.428; in [2] it was 0.0922; in [3] it was -0.0667; in experiment [4], 0.67; in experiment [5], 0.992; in experiment [6], 0.178. Also, the composite z-score was 1.18 in experiment [7], 0.494 in experiment [9] and -0.132 in experiment [10]. Also, the z-score in experiment [8] is 0.228 (inactive).
Take `CCCCC=C[C@@H](NC(=O)C(C)(C)C)c1ccccc1`: the composite z-score in experiment [1] was found to be 0.0905; in [2] it was 0.161; in [3], 0.0775; in [4], 0.57; in [5] it was 1.5; in experiment [6], 1.07. In addition, the composite z-score in [7] turned out to be 0.357; in [9], 0.553; in experiment [10], 0.388. For the same compound, the z-score in [8] is -0.751 (inactive).
As for `CCCCCCc1nc(Cc2cc(OC)c(OC)c(OC)c2)c(C)c2c1[Si](C(C)C)(C(C)C)OC2`, the composite z-score is -0.491 in experiment [1]; 0.0293 in [2]; -0.0328 in experiment [3]; -0.0482 in [4]; -0.0366 in [5]; -0.186 in experiment [6]. Besides, the composite z-score in experiment [7] is 0.105; in [9], -0.0696; in experiment [10], -0.274. Also, the z-score in experiment [8] is -0.474 (inactive).
Consider `[N-]=[N+]=NCc1ccccc1[C@H]1OC(c2ccc(OCCCO)cc2)=N[C@@]1(Cc1ccccc1N=[N+]=[N-])C(N)=O`, for which the composite z-score in experiment [1] came to 0.0097; in experiment [2] it was 0.998; in experiment [3], 0.05; in experiment [4], 0.995; in experiment [5] it was 1.54; in experiment [6], 1.7. For the same compound, the composite z-score in experiment [7] is 1.11; in [9], 1.76; in experiment [10], -0.156. Also, the z-score in [8] is 4.46 (inactive).
Regarding `C=CCOC(=O)[C@H]1[C@@H]2C(=O)O[C@@H](c3ccccc3)[C@@H](c3ccccc3)N2[C@@H](c2ccc(OCCOC(=O)[C@H]3C[C@H]4C(=O)NCC(=O)N4[C@H]3c3ccc(O)cc3)cc2)[C@]12C(=O)Nc1ccccc12`, the composite z-score was 0.924 in [1]; 0.933 in experiment [2]; -0.0355 in experiment [3]; 0.738 in experiment [4]; 1.2 in experiment [5]; 1.57 in experiment [6]. For the same compound, the composite z-score in [7] was determined as 1.33; in [9], 0.389; in experiment [10] it was 0.49. Besides, in experiment [8], the z-score is 0.575 (inactive).
As for `O=C(NCC(F)(F)F)[C@@H]1c2ccccc2C(=O)N(Cc2cc(C(F)(F)F)cc(C(F)(F)F)c2)[C@H]1c1ccc(CO)cc1`, the composite z-score in experiment [1] was -0.381; in [2], -0.147; in experiment [3], -0.203; in experiment [4], -0.155; in [5] it was 0.154; in [6], 1.73. In addition, the composite z-score in experiment [7] is 1.25; in experiment [9], -0.192; in experiment [10], -0.0296. In addition, the z-score in experiment [8] is -0.884 (inactive).
On to `COC(=O)[C@@]1(Cc2ccc(OC)cc2)[C@@H]2[C@@H](CC(=O)[C@H]2CC(=O)C(=O)N(C)C)CN1C(=O)c1ccccc1`, for which the composite z-score in [1] stood at 2.09; in [2], 0.496; in [3] it was 0.81; in [4] it was 1.2; in [5] it was 1.78; in [6], 1.69. Also, the composite z-score was 1.06 in experiment [7], 2.67 in experiment [9] and 0.357 in experiment [10]. Besides, in experiment [8], the z-score is -0.224 (inactive).
Regarding `Cc1ccc(S[C@]2(C(=O)NC(C)C)CC(=O)N(Cc3ccccc3)[C@@H]2c2ccc(CO)cc2I)cc1`, the composite z-score in experiment [1] is 1.28; in [2] it was -0.37; in [3], -0.0303; in experiment [4], 0.176; in [5], -0.705; in experiment [6], 0.291. Moreover, the composite z-score in experiment [7] was 0.478; in experiment [9], -0.26; in experiment [10], -0.226. Moreover, in [8], the z-score is -0.259 (inactive).
